Assay outcomes deposited in PubChem by National Center for Advancing Translational Sciences (NCATS).
Most compounds without a hit are left out; they make up all but 0.96% or so of the library.
Fluorescein fluor – qHTS Assay for Spectroscopic Profiling in Fluorescein Spectral Region. Compound autofluorescence, 480/540 nm, fluorescein-equivalent; active compounds read high. max fluorescein-equivalent concentration, M. hit rate 0.91% among 59,000. AID 593, 2007; in the data active = max fluorescein-equivalent concentration above about 10 nM; inconclusive = between about 1.1 nM and that limit
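Autofluorescence profiling; 100 mM Tris, pH 8.0; incubation 15 min at RT; ex/em 480/540 nm; result as fluorescein-equivalent concentration.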
A488 autofl – qHTS Assay for Spectroscopic Profiling in A488 Spectral Region | compound autofluorescence, A488 spectral region, dye equivalency; Compound Type: qHTS ECL - MLSMR | max dye equivalency, M | hit rate 0.1% among 59,000 | AID 591, 2007
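Read-out: relative fluorescence at 480/540 nm, expressed as Alexa 488 dye-equivalent concentration from a six-point A488 standard included per plate. Conditions: 100 mM Tris, pH 8.0; 15 min incubation, room temperature.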
Resorufin autofl – qHTS Assay for Spectroscopic Profiling in Resorufin Spectral Region | max dye-equivalent concentration, M | Compound fluorescence, resorufin region 547/598 nm, buffer; active compounds read high | AID 588, 2007 | hit rate 0.04% among 59,000
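Compounds in 100 mM Tris buffer, pH 8.0, incubated 15 min at room temperature, then read with 547 nm excitation and 598 nm emission filters. Fluorescence was converted to dye-equivalent concentration using an on-plate six-point resorufin standard curve.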
Rhodamine fluor – qHTS Assay for Spectroscopic Profiling in Rhodamine Spectral Region | Rhodamine-region fluorescence, 547/598 nm, Tris buffer; active compounds read high | max dye-equivalent concentration, M | hit rate 0.05% among 59,000; in the data active = max dye-equivalent concentration above about 11 nM; inconclusive = between about 1.1 nM and that limit
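qHTS spectral profiling of compounds without any target or enzyme present, in pH 8.0 Tris buffer; plates were read after a 15-minute room-temperature incubation using the rhodamine-region filter set.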
Texas Red fluor – qHTS Assay for Spectroscopic Profiling in Texas Red Spectral Region; Compound fluorescence, Texas Red channel, 547/618 nm; active compounds read high; max dye-equivalent concentration, M; hit rate 0.06% among 59,000; AID 587, 2007; in the data active = max dye-equivalent concentration above about 10 nM; inconclusive = between about 1.1 nM and that limit
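Pin-transferred compounds and Texas Red standards go into 100 mM Tris buffer, pH 8.0. After 15 min at room temperature, plates are imaged with 547/618 nm filters. Each value is a dye-equivalent concentration derived from the per-plate dye curve.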
A647 fluor – qHTS Assay for Spectroscopic Profiling in A647 Spectral Region. Compound fluorescence, A647 channel (570/671 nm), Tris buffer. max dye-equivalent concentration, M. 59,000 tested, under 10 active;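 also: values scaled relative to a standard on each plate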
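Each compound's intrinsic fluorescence at 570 nm excitation and 671 nm emission is measured across its concentration series in 100 mM Tris, pH 8.0, after 15 min at room temperature, and reported relative to an A647 curve.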
Numbers without * were called inactive; i = inactive; ? = inconclusive; ! = a repeat was not active. Unless noted, no rule for the calls is given here.

SMILES	Fluorescein fluor	A488 autofl	Resorufin autofl	Rhodamine fluor	Texas Red fluor	A647 fluor
CCNc1ncc2nc(-c3cn(C)c4ccccc34)c(=O)n(-c3ccccc3)c2n1	1.13e-08M*	i	i	i	i	5.4e-09
Cc1ccc(NC(=O)COC(=O)CCc2c[nH]c(=O)[nH]2)cc1	?	i	i	i	i	1.29e-08
O=C(O)/C=C\C(=O)Nc1ncn[nH]1	?	i	i	i	i	3.92e-08
CC(=O)[C@@H]1[C@@H]2C(=O)N(Cc3ccccc3)C(=O)[C@@H]2C2c3ccccc3C=CN21 (some centres not stated)	1.5e-08M*	i	i	i	i	3.95e-08
CCCCCCOC(=O)C(C#N)c1nc2ccccc2nc1N1CCCCC1 (configuration not stated)	1.02e-08M*	i	i	i	i	2.61e-08
CC1C2C(c3ccccc3)N(C)C(=O)N(C)C2N(C)C(=O)N1C (configuration not stated)	1.45e-08M*	i	i	i	i	2.5e-09
Cc1cnc(CNc2ncncc2-c2ccoc2)cn1	?	i	i	i	i	3.33e-08
COCCn1c(=O)c(-c2cccs2)nc2cnc(Nc3ccccc3)nc21	2.69e-08M*	i	i	i	i	2.57e-08
Cc1cc(C)c2c(=O)[nH]c(=O)n(Cc3ccccc3)c2n1	1.32e-08M*	i	i	i	i	1.15e-08
CC(=O)N1C(=O)N(C(C)=O)C2C1N(C(C)=O)C(=O)N2C(C)=O (configuration not stated)	i	i	i	i	i	1e-09
CO[C@@]12C[C@@H](COC(=O)c3cncc(Br)c3)CN(C)[C@H]1Cc1cn(C)c3cccc2c13	2.53e-08M*!	i	i	i	i	1e-09
COc1ccc2c(c1)c1c(C)c3cnccc3c(C)c1n2CCCN	i	i	i	i	i	1e-09
CN(C)c1ccc(NC(=O)CCCc2ccccc2)cc1	?	i	i	i	?	3.91e-08
COc1ncc2nc(-c3cccs3)c(=O)n(CCC#N)c2n1	?	i	i	i	i	1.36e-08
Cn1c(=O)c2[nH]c(CS(=O)(=O)Cc3nc4c([nH]3)c(=O)n(C)c(=O)n4C)nc2n(C)c1=O	1.22e-07M*	?	i	i	?	3.8e-09
C[C@@H]1O[C@H](O[C@@H]2[C@H](C)O[C@H](O[C@@H]3[C@H](C)O[C@H](O[C@H]4CC[C@]5(C)[C@@H](CC[C@@H]6[C@H]5C[C@@H](O)[C@]5(C)[C@@H](C7=CC(=O)OC7)CC[C@]65O)C4)C[C@@H]3O)C[C@@H]2O)C[C@H](O)[C@@H]1O	?	i	i	i	i	4.6e-09
COc1ccc(CCn2c(=N)c(C#N)cc3c(=O)n4ccccc4nc32)cc1	1.01e-08M*	i	i	i	i	2.7e-09
CC[C@@]1(O)C(=O)OCc2c1cc1n(c2=O)Cc2cc3c(CN(C)C)c(O)ccc3nc2-1	4.27e-07M*	2.05e-08M*	i	i	?	4.7e-09
Cc1ccc(-c2c3c(=O)n(C)c(=O)n(C)c3c3nnc4ccccc4n23)cc1	1.11e-07M*	?	i	i	i	9e-09
N#CC(C(=O)NC1CC1)c1nc2ccccc2nc1N1CCCC1 (configuration not stated)	1.79e-07M*	?	i	i	?	8.2e-09
CC(=O)Nc1c2c3c(cccc3n(C)c1=O)C(=O)c1ccccc1-2	1.74e-08M*	?	i	i	i	1e-09
O=c1c(-c2ccc(Cl)cc2)[n+]([O-])c2ccccc2n1O	1.57e-08M*	i	i	i	i	1e-09
CC(=O)N1CC=C2C(C#N)=C(N)C(C#N)(C#N)C(C)C2C1 (configuration not stated)	?	i	i	i	i	1e-09
CN(C)c1ncc2nc(-c3ccc(F)cc3)c(=O)n(-c3ccccc3)c2n1	i	i	i	i	i	2.67e-08
Cc1cc(N2CCOCC2)n2nc(-c3cccc(F)c3)cc2n1	1.1e-08M*	i	i	i	i	2.7e-09
SMILES	Fluorescein fluor	A488 autofl	Resorufin autofl	Rhodamine fluor	Texas Red fluor	A647 fluor
N#CC1=C(N)Oc2n[nH]c(-c3cccs3)c2C1c1ccco1 (configuration not stated)	1.01e-07M*	?	?	?	?	1e-09
CC(C)CCNc1ncnc2[nH]ncc12	i	i	i	i	i	1.63e-08
C=CCOn1c(=O)c(-c2ccc(OC)cc2)[n+]([O-])c2ccccc21	i	i	i	i	?	1e-09
O=C(c1ccco1)N1CCN(c2nc3ccccc3n3nnnc23)CC1	1.02e-08M*	i	i	i	?	4.25e-08
Cc1noc(C)c1-c1nccc(NCc2ccccc2)n1	i	i	i	i	i	1.01e-08
COc1ccc(CNC(=O)C(C#N)c2nc3ccccc3nc2N2CCCC2)cc1 (configuration not stated)	3.48e-07M*	2.1e-08M*	i	i	i	1e-09
CCOc1ccc(/C=c2\sc3nc(-c4ccco4)nn3c2=O)cc1OCC	1.23e-07M*	?	i	i	i	7.2e-09
O=C(CN1C(=O)c2cccc3cccc1c23)N1CCN(c2ccccc2)CC1	i	i	i	i	i	2.9e-09
COc1ccc2c(c1)c(CC(=O)O)c(C)n2Cc1ccc(F)cc1	i	i	i	i	?	1e-09
CC(=O)N1CCN(C2=Nc3cccc4cccc2c34)CC1	2.71e-08M*	i	i	i	i	3.58e-08
CN=Cc1sc2ccccc2c1O	i	i	i	i	i	2.18e-08
CN(C)c1ccc(C2C=C(c3ccc(Cl)cc3OC(F)F)Nc3ncnn32)cc1 (configuration not stated)	1.49e-08M*	i	i	i	i	1.45e-08
Clc1ccc(/C=C\c2nc(Cl)c(-c3ccc(Cl)cc3)c(Cl)n2)cc1	i	i	i	i	i	3.29e-08
Cc1cccc(N=c2oc3cc(O)ccc3cc2C(N)=O)c1	1.21e-08M*	i	i	i	i	1.87e-08
CCS(=O)(=O)CCSc1nc(C)cc(C)c1C#N	i	i	i	i	i	1e-09
CC1(NC[C@@H](O)COc2cccc3[nH]ccc23)CCC(C(C)(C)NC(=O)CBr)CC1 (some centres not stated)	?	i	i	i	i	6.7e-09
Cc1nnc(SCc2ccccc2)n1N	i	i	i	i	i	2.95e-08
